Compound activity deposited in PubChem BioAssay by National Center for Advancing Translational Sciences (NCATS).
LDHA inh = blocks human lactate dehydrogenase A. activity change, % (values are at about 110 or 230 µM). purified LDHA, NADH/diaphorase-resazurin fluorescence; active compounds read low. P00338. 0.15% of 480,000 active; in the data active = activity change below about -30%; inconclusive = mostly about -25% to -30%;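 also: plate controls were DMSO wells for no effect and wells without enzyme for full effect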
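LDH5 2 nM; NADH 0.06 mM, pyruvate 0.2 mM; 200 mM Tris pH 7.4, EDTA, Tween-20; 5 min RT. Detection: diaphorase 0.133 mg/mL + resazurin 37 µM, fluorescence ex540/em590 at 0 and 20 min; normalized to enzyme-free and DMSO wells.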
pAkt inh = blocks phosphorylation of Akt; Neuro2A IGF-stimulated pAkt S473 HTRF, 20 min; active compounds read low; activity change, % for hits at 50 µM; 0.32% of 360,000 active; AID 651550; in the data active = activity change below about -80%; inconclusive = mostly about -51% to -80%; also: % is scaled to controls: 0 for no effect and ±100 for the full control effect
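Neuro2A cells in DMEM with 0.5% FBS, overnight at 37 deg C, given compound at single 50 µM final, then IGF (6 nM final) for 20 min at 37 deg C. Lysed; phospho-Akt Ser473 by HTRF after 24 h, 665/615 ratio.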
D3 ag = agonists of human D3 dopamine receptor. P35462. D3R DiscoveRx beta-arrestin cells, luminescence, 90 min. max activation, %. 0.58% of 410,000 active. AID 652048; in the data active = max activation above about 30%; also: 0% is about no effect
Target sequence (P35462 whole entry, looked up): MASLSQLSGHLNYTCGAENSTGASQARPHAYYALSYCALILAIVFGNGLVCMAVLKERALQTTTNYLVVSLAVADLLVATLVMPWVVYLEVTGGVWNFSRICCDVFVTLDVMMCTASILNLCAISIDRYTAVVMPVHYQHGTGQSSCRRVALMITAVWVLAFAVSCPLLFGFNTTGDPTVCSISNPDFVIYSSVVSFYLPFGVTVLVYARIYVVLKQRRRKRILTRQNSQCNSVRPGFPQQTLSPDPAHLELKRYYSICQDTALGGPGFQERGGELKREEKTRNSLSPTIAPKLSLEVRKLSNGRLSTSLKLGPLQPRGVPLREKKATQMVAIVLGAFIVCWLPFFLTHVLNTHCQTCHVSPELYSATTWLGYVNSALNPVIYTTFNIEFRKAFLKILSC
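Agonist mode: compounds and dopamine controls were applied to plated cells for 90 min at 37 degrees C after an overnight attachment at 1500 cells/well. Luminescent read-out followed 30 - 60 minutes at room temperature with DiscoveRx detection reagent.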
RGS4 inhibitor = inhibitors of human regulator of G protein signaling 4. Potency, µM (doses to about 114 µM), without a hit: at the top dose activity change, negative = inhibition, actives largely listed as inhibitors. 0.039% of 390,000 active. Transcreener GDP fluorescence polarization, RGS4-accelerated GTP hydrolysis. P49798; active = well fitted inhibition curve with a large enough effect; inconclusive = small, poorly fitted or top-dose-only effect; inactive = no such curve, though single readings can be large or run the other way; also: potency is read from the fitted curve at half-maximal effect; % is scaled to controls: 0 for no effect and ±100 for the full control effect; nearly all actives have a fitted effect of over 75% in size
Target sequence (P49798 whole entry, looked up): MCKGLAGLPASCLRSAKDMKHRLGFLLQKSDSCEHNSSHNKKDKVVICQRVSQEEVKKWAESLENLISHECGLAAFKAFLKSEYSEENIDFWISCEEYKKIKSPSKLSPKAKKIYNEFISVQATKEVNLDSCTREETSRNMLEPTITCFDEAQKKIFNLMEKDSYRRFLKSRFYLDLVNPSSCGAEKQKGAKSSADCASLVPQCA
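MLSMR compounds (23 nl, pin-transferred) preincubated 10 min at room temperature with a 500nM (2x) first reagent, then RGS4 at 900nM (2x) plus Transcreener GDP mix added; fluorescence polarization (620/688 nm) read before and after 90 min at 30 °C.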
PI4K2A block = PI4K2A (human) kinase inhibition. Q9BTU6. purified PI4K2A, ADP-Glo luminescence, 1 h; active compounds read low. activity change, negative = inhibition, % at 76.9 µM. 0.13% of 420,000 active. AID 1346378; in the data active = activity change below about -50%; inconclusive = mostly about -30% to -49%;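 also: -100% = wells without enzyme as full effect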
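PI4K2A activity was measured by ADP-Glo luminescence: enzyme (4 ug/mL stock) and phosphatidylinositol (1.2 mM stock) in Tris pH 7.5/MgCl2/EGTA/Triton X-100 buffer were reacted with ATP (300 microM stock) for one hour at ambient temperature.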
DRD3 antagonist = D3 dopamine receptor (human) antagonism | D3R cells, DiscoveRx beta-arrestin luminescence, antagonist mode; active compounds read low | AID 652054 | 2.5% of 360,000 active | P35462 | max response, negative = inhibition, %; in the data active = max response below about -50%; inconclusive = no clear call, values can overlap the other calls; also: % is scaled to controls: 0 for no effect and ±100 for the full control effect
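Cells plated overnight at 1500 cells/well, then exposed to library compounds with dopamine controls for 90 minutes at 37 degrees C. DiscoveRx reagent added for 30–60 minutes at room temperature; luminescence read, quantitative HTS format.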
The depositor's hits bear a star; i = inactive; ? = inconclusive; nt = no result given; ! = a repeat was not active; [ ] = another dose, or the depositor's remark. Shown are actives, neighbours in structure and some others; about 2.8% of the full set was active somewhere.

SMILES	LDHA inh	pAkt inh	D3 ag	RGS4 inhibitor	PI4K2A block	DRD3 antagonist
O=C1CC(c2ccc(OCc3ccc(Cl)cc3)cc2)c2c(nc(-c3ccccc3)[nH]c2=O)N1 (configuration not stated)	1.8	nt	nt	nt	nt	nt
COc1cccc(-c2cc3onc(-c4ccccc4)c3c(=O)n2C)c1	-12.0	i	5.9	5.0%	-3.4	27.3
Cc1c(Cl)cccc1NC(=O)C(C)NS(=O)(=O)c1ccc2c(c1)CCN2C(=O)N1CCCC1 (configuration not stated)	5.1	nt	nt	nt	nt	nt
O=C(Oc1c(CN2CCOCC2)cc(Cl)c2cccnc12)c1cccs1	9.1	i	-18.9	-29.1%	-2.8	-63.1*
CC(Sc1cc(-c2ccccc2)ncn1)C(=O)Nc1ccccc1 (configuration not stated)	6.3	nt	nt	nt	nt	nt
CCc1ccc(CN(C)CCc2ccccn2)cc1	-9.2	i	-23.4	-3.9%	12.1	?
Cc1ccccc1CC(=O)NC1CCN(Cc2ccccc2)CC1	0.5	i	-22.3	-10.3%	-11.2	-27.1
Cc1ccc(/C=C/C(=O)c2ccc([N+](=O)[O-])o2)cc1	6.8	i	-16.1	-30.2%	1.2	-62.4*
COc1ccc(CN2CCN(Cc3c[nH]c4ccccc34)CC2)cc1	-33.7*	i	-18.6	7.4%	-0.8	?
COc1ccc(NC(=O)Cc2ccc(Cl)c(Cl)c2)cn1	-3.0	i	0.3	16.9%	3.9	-5.1
Cc1ccc(C(c2c(O)nc3n(c2=O)CCS3)c2c(O)nc3n(c2=O)CCS3)cc1	-9.1	i	-1.1	-1.6%	-52.2*	-17.4
COCCNS(=O)(=O)c1ccc2c(c1)C(=O)c1cc(S(=O)(=O)NCCOC)ccc1-2	0.0	nt	-1.1	6.3%	2.9	11.7
CCCC(c1nnnn1CCc1ccccc1)N1CCN(C(=O)c2ccco2)CC1 (configuration not stated)	-2.3	i	-17.6	-11.0%	-5.7	-51.0*
C=C(CCC(=O)c1ccccc1)C(=O)c1ccccc1	-10.4	i	-14.3	-28.4%	45.0	-53.8*
CC1(CCC(=O)N2CCCC(N3CCN(c4cccc(C(F)(F)F)c4)CC3)C2)CC1 (configuration not stated)	2.0	i	-14.1	-23.8%	-3.0	-66.2*
CCOC(=O)N1CCC(NCCNC(=O)c2ccco2)CC1	-13.2	i	-11.1	5.3%	8.0	-20.8
Cc1onc(-c2c(F)cccc2Cl)c1C(=O)NCC1COc2ccccc2O1 (configuration not stated)	-1.0	i	-2.8	5.0%	-13.2	-24.0
CCCN1CCC(NC(=O)CCc2nnc(-c3ccccc3)o2)CC1	4.6	i	-5.6	-21.5%	2.4	-52.8*
O=C(NNC1CCN(Cc2ccccc2)CC1)c1ccccc1	-2.2	i	-7.4	-20.5%	-2.6	-14.3
Fc1cccc(-c2nc(COc3ccccc3Br)co2)c1	-0.4	nt	nt	nt	nt	nt
COc1ccc(/C=C2\Oc3c(ccc(OS(C)(=O)=O)c3C)C2=O)c(OC)c1	8.9	nt	nt	nt	nt	nt
COc1ccc2c(C)c(CCC(=O)N3CCC(O)CC3)c(=O)oc2c1	10.5	nt	nt	nt	nt	nt
O=C(NCc1ccco1)c1ccc2c(=O)n(CCC3=CCCCC3)c(=O)[nH]c2c1	-9.0	i	-2.3	7.6%	-1.5	37.2
CCCCC(O)CN1CCC(c2ccccc2)CC1 (configuration not stated)	-3.6	i	1.9	20.8%	4.2	-57.3*
CC(NCc1ccccc1)c1ccccc1 (configuration not stated)	9.4	nt	nt	nt	nt	nt
SMILES	LDHA inh	pAkt inh	D3 ag	RGS4 inhibitor	PI4K2A block	DRD3 antagonist
C=CCNc1nc(NCCOC)c2sc(-c3ccccc3)cc2n1	-5.5	i	-11.0	nt	-3.2	-22.8
Cc1cc(C)n(CC(=O)N/N=C/c2cc([N+](=O)[O-])ccc2O)n1	7.7	i	-12.5	0.3%	6.8	-56.3*
CCCNC(=O)NC(=O)COc1c(F)c(F)cc(F)c1F	-8.5	-101.5%*	0.3	-3.7%	-6.1	22.3
O=[N+]([O-])c1ccc(O)c(N=Cc2sc3ccccc3c2O)c1	4.5	i	-26.4	19.8%	-0.9	-83.3*
CC(=O)c1c(C)[nH]c(C(=O)OCC(=O)c2ccc(C)s2)c1C	-3.9	i	44.2*	15.0%	0.5	-3.4
O=C(CCN1CCCCCC1)Nc1cccc(Cl)c1	-13.7	nt	-28.3	7.6%	3.2	-142.8*
CCN1CCN(C(=S)c2ccc(SC)cc2)CC1	-10.5	i	-11.2	?	-7.4	-85.4*
COc1ccc(C(=O)Nc2cc(C(=O)c3ccccc3)c(C)oc2=O)cc1	-6.3	i	-7.5	?	4.4	-61.9*
Cc1ccnc2nc(NC(=O)c3ccco3)nn12	-3.3	i	-2.4	-32.4%	3.5	-66.1*
Cc1nc(C)c(CCC(=O)Nc2cc(Cl)ccc2Cl)c(=O)[nH]1	-6.8	nt	nt	nt	nt	nt
C=CCN(Cc1nc(-c2ccc(OC)cc2)no1)C(=O)c1ccc2c(c1)OCO2	-1.1	i	-6.3	-2.9%	-2.6	-6.7
Cc1cc2nc(CSc3ccc(NC(=O)C(C)C)cc3)c(=O)[nH]c2cc1C	3.1	nt	nt	nt	nt	nt
N#Cc1c([N+](=O)[O-])cc([N+](=O)[O-])cc1S(=O)(=O)Cc1ccccc1	40.3	i	-13.6	?	-3.9	-102.3*
CCn1c(SCC(=O)N2CCc3ccccc32)nnc1-c1ccncc1	-38.6*	i	-2.0	17.9%	8.8	-22.0
CCN(CC(=O)Nc1c(F)cccc1F)C(=O)C1CC(=O)N(Cc2ccccc2)C1 (configuration not stated)	-1.6	nt	nt	nt	nt	nt
CCCCc1c(C)[nH]n(-c2nc(C)c(C(=O)Nc3cccc(OC)c3)s2)c1=O	-36.4*	nt	nt	nt	nt	nt
COCCNC(=O)C1(C)CCCN(C(=O)c2cnc3ccccc3n2)C1 (configuration not stated)	-1.8	i	6.5	nt	-2.9	-5.0
O=C(CN1CCN(S(=O)(=O)c2ccc(Cl)cc2)CC1)Nc1ccc(F)cc1F	-1.0	i	3.0	-40.7%[11.4 µM]	0.9	0.3
O=C(Nc1ccc(Oc2ccccc2)cc1)C1CCCO1 (configuration not stated)	-9.2	i	-3.9	-7.8%	-6.5	-79.0*
O=C(CN1CCCC1)N1c2ccccc2Sc2ccc(Cl)cc21	-1.1	i	1.4	-18.4%	0.9	-11.0
CCOC(=O)c1sc(NC(=S)NC(=O)CC(C)C)cc1C	4.1	i	8.4	-11.0%[11.4 µM]	5.5	-78.3*
NC(=O)N/N=C/c1ccc(Br)cc1	2.6	nt	nt	nt	nt	nt
CCC(C)c1ccccc1OCCCNC1CCCC1 (configuration not stated)	-7.2	i	-3.1	-19.1%	6.0	-82.0*
O=C(/C=C/c1ccc(-c2ccccc2Cl)o1)c1ccccc1	0.2	nt	nt	nt	nt	nt
O=C(Nc1ccc(F)cc1)c1nc(S(=O)(=O)Cc2ccccc2)ncc1Cl	0.5	i	-22.3	?	-3.9	-110.0*
Cc1cccc(CNC(=O)Cc2cccc3cccnc23)c1	10.3	nt	nt	nt	nt	nt
Cc1ccccc1C1C2=C(CCCC2=O)Nc2nc(SCc3ccc(C(=O)O)cc3)nn21 (configuration not stated)	0.1	nt	nt	nt	nt	nt
COc1ccc(OCCN2CCC(C(=O)NC(c3ccc(Cl)cc3)c3ncccc3C)CC2)cc1 (configuration not stated)	-3.3	i	-18.6	nt	-1.0	-72.7*
O=C(c1nn(-c2ccccc2)c(=O)c2ccccc12)N(Cc1ccccc1)C1CC1	0.4	nt	nt	nt	nt	nt
